Activity calls are given as the source filed them. Entries that show only a call come without a potency. The call rests on the fitted dose curve; in most records, active means well fitted inhibition curve with a large enough effect; inconclusive means small, poorly fitted or top-dose-only effect; inactive means flat fitted curve, though single readings scatter.
Biological target: Luciferin 4-monooxygenase (Photinus pyralis) (UniProt P08659)
Experiment: Primary firefly luciferase (FLuc) qHTS assay for identification of artifact compounds. (AID 1845220); further: nearly all actives have a fitted effect of over 60% in size
Details: purified firefly luciferase, luminescence, 5 min; series mostly up to 54.1 µM
How it was run: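 Titrated compounds were incubated 15 min at RT, protected from light, with luciferin and ATP at 10 uM; reaction started with 10 nM FLuc, luminescence imaged at 5 min, and concentration-response fitted by Hill equation.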
Potency means the concentration at half of the fitted maximal effect.

SMILES	Potency
Cc1nc(N)sc1-c1ccnc(Nc2ccc(N3CCOCC3)cc2)n1	5.36 µM (active)
O=c1[nH]cnc2c1ncn2[C@H]1CC[C@@H](CO)O1	inactive
COc1cc2c(cc1OC)CN(CCc1ccc(NC(=O)c3cc(OC)c(OC)cc3NC(=O)c3cnc4ccccc4c3)cc1)CC2	inactive
CC(C)(C)Cn1c(N)nc2ccc(-c3[nH]c(C(C)(C)C)nc3-c3ccc(F)cc3)nc21	inactive
CC(=O)Nc1ccc([C@H](C)C(=O)Nc2ncc(C(C)C)s2)cc1	inactive
COc1ccc(Cc2ccc(NC(N)=O)cc2)cc1-c1cccc(Cl)c1	inactive
COc1cc(N2CCC(N3CCN(C)CC3)CC2)ccc1Nc1ncnc(Nc2ccccc2S(=O)(=O)C(C)C)n1	inactive
CNC1CCC(N(Cc2cccc(-c3ccncc3)c2)C(=O)c2sc3c(F)ccc(F)c3c2Cl)CC1 (stereo not given)	inactive
CN(C[C@@H]1COCCO1)S(=O)(=O)Nc1ccc2ccc3ncc(-c4cnn(C)c4)cc3c(=O)c2c1	inactive
CC(C)C(=O)Nc1ncc(-c2cc(C(F)F)nn2-c2c(Cl)cccc2Cl)s1	inactive
CC(C)C(=O)Oc1ccc(CO)cc1[C@H](CCN(C(C)C)C(C)C)c1ccccc1	inactive
COc1ccc2c(Oc3ccc(NC(=O)c4c(C)n(CC(C)(C)O)n(-c5ccccc5)c4=O)nc3)ccnc2c1	inactive
COc1cc2ncnc(-n3nc(-c4ccccn4)nc3N)c2cc1OC	inactive
O=c1cc(CN2CCOCC2)occ1OCCCCCSc1ccnc2cc(C(F)(F)F)ccc12	inactive
COCCOC(=O)C1=C(C)NC2=C(C(=O)CC(c3ccccc3OC)C2)C1c1cccc(O)c1 (stereo not given)	inactive
C=C1C(=O)[C@@]23C(CC[C@@H]1[C@H]2O)[C@@]12CO[C@]3(O)[C@@H](O)[C@@H]1C(C)(C)CC[C@@H]2O (stereo not given in full)	inactive
COc1ncc(-c2ccc3nccc(-c4ccnnc4)c3c2)cc1NS(=O)(=O)c1ccc(F)cc1F	inactive
Cc1ccc(Nc2cc(-c3cccc(N4C(=O)c5ccccc5C4=O)c3)ncn2)cc1NS(C)(=O)=O	inactive
CS(=O)c1ccc(-c2nc(-c3ccc(F)cc3)c(-c3ccncc3)[nH]2)cc1 (stereo not given)	inactive
CC(C)(C)c1cc(C(=O)O)c(NC(=O)Nc2ccc3[nH]ncc3c2)s1	16.9 µM (active)

Source: PubChem BioAssay (NCATS)
